The text below walks through data of the antibiotic and cytotoxicity screens of Wong et al. (2023).

Screen size: about 39,000 compounds; about 1,500 (3.8%) were called active. The entries come from a sample that favours actives as a whole.

The assay concerns HSkMC (human skeletal muscle cells). Description: cytotoxicity call (relative viability < 0.9). Conditions: 10 µM.
For `C[C@@H]1CN([C@H](C)CO)C(=O)c2cc(NC(=O)Nc3ccc(C(F)(F)F)cc3)ccc2O[C@@H]1CN(C)Cc1ccc(C(F)(F)F)cc1`, the cytotoxicity call was “active”.

For the molecule `Cc1ccc(S(=O)(=O)Nc2ccc3c(c2)CC(=O)N([C@H](C)CO)C[C@@H](C)[C@H](CN(C)Cc2ccc(C(F)(F)F)cc2)O3)cc1`, the cytotoxicity call was “inactive”.

`C[C@@H]1CN([C@@H](C)CO)C(=O)Cc2cc(NC(=O)CCCCCC(=O)Nc3ccccc3N)ccc2O[C@H]1CN(C)Cc1ccc(C(F)(F)F)cc1`: the cytotoxicity call is “inactive”.

As to `Cc1c(CN2CCN(C(=O)[C@H](C)O)CC2)sc2c(N3CCOCC3)nc(-c3cnc(N)nc3)nc12`, the cytotoxicity call was “active”.

`C[C@H](CO)N1C[C@H](C)[C@H](CN(C)Cc2ccc(C(F)(F)F)cc2)OCCCC[C@H](C)Oc2ccc(NS(=O)(=O)c3ccccc3)cc2C1=O`: the cytotoxicity call was “inactive”.

As to `C[C@H]1CN([C@@H](C)CO)S(=O)(=O)c2ccc(C#CCC3CCCC3)cc2O[C@@H]1CN(C)C(=O)c1cnccn1`, the cytotoxicity call was “inactive”.

Take `CO[C@H](CN(C)C(=O)C1CCOCC1)[C@H](C)CN(C(=O)Nc1ccc(C(F)(F)F)cc1)[C@@H](C)CO`: the cytotoxicity call is “inactive”.

In the case of `C[C@H]1CCCCO[C@H](CN(C)C(=O)Nc2cccc3ccccc23)[C@@H](C)CN([C@@H](C)CO)C(=O)c2cc(NS(=O)(=O)c3ccc(Cl)cc3)ccc2O1`, the cytotoxicity call was “inactive”.

Consider `COc1ccc(CN(C)C[C@H]2OCCCC[C@H](C)Oc3ccc(NC(=O)Nc4ccc(C(F)(F)F)cc4)cc3C(=O)N([C@H](C)CO)C[C@H]2C)cc1`, for which the cytotoxicity call was “active”.

With `O=C(C[C@H]1CC[C@H]2[C@@H](COC[C@H](O)CN2C(=O)c2cnccn2)O1)NCc1ccc(Oc2ccccc2)cc1`, the cytotoxicity call was “inactive”.

For `CCSc1nnc2c(=O)[nH]c(=O)[nH]c2n1`, the cytotoxicity call is “inactive”.

Take `COc1ccc(S(=O)(=O)N(C)C[C@@H]2OCCCC[C@H](C)Oc3ccc(NC(=O)Nc4ccccc4)cc3C(=O)N([C@@H](C)CO)C[C@@H]2C)cc1`: the cytotoxicity call was “inactive”.

`COc1ccc2cc(S(=O)(=O)N[C@H](CC(=O)N[C@H](Cc3ccc(CN4[C@H](C)CCC[C@@H]4C)cc3)C(=O)N(C)C(C)C)c3ccc4c(c3)OCO4)ccc2c1`: the cytotoxicity call is “inactive”.

In the case of `CC(=N)NCc1cccc(CN)c1`, the cytotoxicity call is “inactive”.

Take `C[C@H]1CN([C@@H](C)CO)C(=O)Cc2cc(NS(=O)(=O)c3ccccc3)ccc2O[C@@H]1CN(C)Cc1ccc(Oc2ccccc2)cc1`: the cytotoxicity call is “active”.

With `O=C(c1ccccc1Cl)c1cccnc1-c1nnn(Cc2cc(C(F)(F)F)cc(C(F)(F)F)c2)c1-c1ccncc1`, the cytotoxicity call is “active”.

Take `COc1ccc2c3c([nH]c2c1)[C@H](CO)N(C[C@]13CN(C)C1)C(=O)CN1CCOCC1`: the cytotoxicity call was “inactive”.

As to `C[C@H](CO)N1C[C@H](C)[C@H](CN(C)S(=O)(=O)c2ccccc2)Oc2ccc(NS(=O)(=O)c3ccccc3)cc2CC1=O`, the cytotoxicity call was “inactive”.

Regarding `Cc1ccc(S(=O)(=O)N(C)C[C@H]2Oc3ccc(NC(=O)Nc4cccc5ccccc45)cc3C(=O)N([C@H](C)CO)C[C@@H]2C)cc1`, the cytotoxicity call was “inactive”.

As for `Cc1ccc(S(=O)(=O)N(C)C[C@@H]2Oc3ccc(NS(=O)(=O)c4cn(C)cn4)cc3CC(=O)N([C@@H](C)CO)C[C@H]2C)cc1`, the cytotoxicity call is “inactive”.

`C[C@@H]1CCCCO[C@H](CN(C)Cc2ccc(C(=O)O)cc2)[C@H](C)CN([C@H](C)CO)C(=O)c2cc(NC(=O)Nc3cccc4ccccc34)ccc2O1`: the cytotoxicity call was “inactive”.

Regarding `COc1ccccc1C(=O)Nc1ccc2c(c1)C(=O)N(C)[C@H]1CC[C@H](CC(=O)NCc3ccc(Cl)c(Cl)c3)O[C@@H]1CO2`, the cytotoxicity call is “inactive”.

As to `COc1ccc2c3c([nH]c2c1)[C@H](CO)N(CC1CCCCC1)C[C@]13CCN(CC1)C(=O)Nc1cccc(c1)F`, the cytotoxicity call is “inactive”.

`COc1ccc(S(=O)(=O)N(C)C[C@@H]2Oc3ccc(NC(=O)Cc4ccccc4)cc3C(=O)N([C@@H](C)CO)C[C@@H]2C)cc1`: the cytotoxicity call is “inactive”.

Take `Cn1cc(N2C[C@]3(COCCN(C(=O)C4CC4)C3)OCC2=O)cn1`: the cytotoxicity call is “inactive”.

For `C[C@H](CO)N1C[C@H](C)[C@@H](CN(C)S(=O)(=O)c2cccs2)OCCCC[C@H](C)Oc2ccc(NC(=O)Nc3ccc4c(c3)OCO4)cc2C1=O`, the cytotoxicity call is “active”.

In the case of `CCCNC(=O)C[C@@H]1CC[C@H]2[C@H](COc3ccc(NS(=O)(=O)c4ccccc4C)cc3C(=O)N2C)O1`, the cytotoxicity call was “inactive”.

With `O=C(N[C@H]1C=C[C@H](CC(=O)N2CCOCC2)O[C@H]1CO)c1ccc2c(c1)OCO2`, the cytotoxicity call is “inactive”.

For the molecule `COc1ccc(NC(=O)Nc2ccc3c(c2)C(=O)N([C@@H](C)CO)C[C@@H](C)[C@@H](CN(C)Cc2ccc(-c4ccccc4)cc2)O3)cc1`, the cytotoxicity call was “inactive”.

On to `C[C@H]1CN([C@@H](C)CO)C(=O)c2cccc(NC(=O)Nc3cccc4ccccc34)c2O[C@H]1CN(C)C(=O)Nc1ccc(F)cc1`, for which the cytotoxicity call was “inactive”.

Take `C[C@@H]1CN([C@H](C)CO)C(=O)Cc2cc(NC(=O)Cc3ccccc3)ccc2O[C@@H]1CN(C)Cc1ccc(Cl)c(Cl)c1`: the cytotoxicity call is “active”.

Take `C[C@@H]1CN([C@H](C)CO)C(=O)Cc2cc(NC(=O)Nc3cccc4ccccc34)ccc2O[C@@H]1CN(C)S(=O)(=O)c1cccs1`: the cytotoxicity call was “inactive”.

Regarding `Cc1ccccc1S(=O)(=O)N1C[C@H](O)COC[C@@H]2O[C@@H](CC(=O)N3CCN(C)CC3)CC[C@H]21`, the cytotoxicity call is “inactive”.

As for `Nc1ncnc2c1ncn2[C@H]1C[C@H](O)[C@@H](CO)O1`, the cytotoxicity call is “inactive”.

In the case of `C[C@@H]1CN([C@H](C)CO)C(=O)c2cc(Br)cnc2O[C@@H]1CN(C)S(=O)(=O)c1ccccc1`, the cytotoxicity call is “inactive”.

Consider `Cc1ccc(S(=O)(=O)Nc2ccc3c(c2)CC(=O)N([C@H](C)CO)C[C@@H](C)[C@H](CN(C)Cc2ccc(-c4ccccc4)cc2)O3)cc1`, for which the cytotoxicity call is “active”.

For the molecule `Cc1ccc(S(=O)(=O)Nc2ccc3c(c2)C(=O)N([C@@H](C)CO)C[C@@H](C)[C@H](CN(C)Cc2ccc(Cl)c(Cl)c2)OCCCC[C@@H](C)O3)cc1`, the cytotoxicity call was “inactive”.

Regarding `O=C(NCC(F)(F)F)[C@@H]1[C@@H](CO)[C@@H]2Cn3c(cccc3=O)[C@H]1N2C(=O)C1CCC1`, the cytotoxicity call is “inactive”.

As to `Cc1ccc(C(=O)N(CCCN)[C@@H](c2nc3cc(Cl)ccc3c(=O)n2Cc2ccccc2)C(C)C)cc1`, the cytotoxicity call is “active”.

In the case of `COc1ccc(NC(=O)Nc2ccc3c(c2)CC(=O)N([C@@H](C)CO)C[C@H](C)[C@@H](CN(C)C(=O)Nc2ccc(C(F)(F)F)cc2)O3)cc1`, the cytotoxicity call was “inactive”.

`C[C@@H]1CCCCO[C@@H](CN(C)Cc2ccccc2)[C@H](C)CN([C@H](C)CO)C(=O)c2cc(NC(=O)Nc3ccc(C(F)(F)F)cc3)ccc2O1`: the cytotoxicity call was “inactive”.

Consider `C[C@H](CO)N1C[C@H](C)[C@@H](CN(C)Cc2ccc(C(F)(F)F)cc2)OCCCC[C@H](C)Oc2ccc(NC(=O)Nc3ccc(C(F)(F)F)cc3)cc2C1=O`, for which the cytotoxicity call was “inactive”.

Regarding `OC[C@@H]1CC[C@@H]2O[C@H](CCc3ccc(C#CCc4ccccc4)cc3)[C@@H](n3cc(-c4ccccc4)nn3)C[C@@H]2O1`, the cytotoxicity call was “inactive”.

As for `C[C@H](CO)N1C[C@H](C)[C@H](CN(C)Cc2ccc(-c3ccccc3)cc2)Oc2ccc(NC(=O)Nc3ccc4c(c3)OCO4)cc2CC1=O`, the cytotoxicity call is “inactive”.

`Cc1noc(C)c1NC(=O)Nc1ccc2c(c1)CC(=O)N([C@@H](C)CO)C[C@H](C)[C@H](CN(C)S(=O)(=O)c1c(C)noc1C)O2`: the cytotoxicity call is “inactive”.

With `Cc1noc(C)c1S(=O)(=O)Nc1ccc2c(c1)CC(=O)N([C@@H](C)CO)C[C@@H](C)[C@@H](CN(C)Cc1ccccc1)O2`, the cytotoxicity call is “inactive”.

As to `Cc1cc(-c2ccc(NN=C3C=Cc4c(S(=O)(=O)O)cc(S(=O)(=O)O)c(N)c4C3=O)c(C)c2)ccc1NN=C1C=Cc2c(S(=O)(=O)O)cc(S(=O)(=O)O)c(N)c2C1=O`, the cytotoxicity call was “inactive”.
